# Measurements taken from the supplement of paper PMC13380429.
# Legend:
# [1] = test system: Vero E6 infected with SARS-CoV-2; experiment: morphology score (similarity to uninfected cells); higher = more like uninfected cells; details: 24 h
# [2] = test system: Vero E6 infected with SARS-CoV-2; experiment: SARS-CoV-2 infection rate relative to infected DMSO; higher = more infection, active = 60 or less; details: 24 h
SMILES,morphology score [1],SARS-CoV-2 infection rate [2]
Cc1c(Cc2ccc3ccccc3n2)c2cc(F)ccc2n1CC(=O)O (10 µM),0.0108,102% (inactive)
Nc1ccn([C@@H]2O[C@H](CO)[C@@H](O)[C@@H]2O)c(=O)n1 [cytarabine] (0.833333 µM),0.0731,97% (inactive)
CCc1nn(CCCN2CCN(c3cccc(Cl)c3)CC2)c(=O)n1CCOc1ccccc1 [nefazodone] (10 µM),0.0652,106% (inactive)
CC(C)CCC[C@@H](C)[C@H]1CC[C@H]2[C@@H]3CC=C4C[C@@H](O)CC[C@]4(C)[C@H]3CC[C@]12C [cholesterol] (10 µM),0.178,98% (inactive)
COc1ccc2c(OCc3nnc4ccc(-c5ccccc5)nn34)ccnc2c1 (10 µM),0.0318,110% (inactive)
CCCS(=O)(=O)Nc1ccc(F)c(C(=O)c2c[nH]c3ncc(Cl)cc23)c1F (10 µM),-0.0271,114% (inactive)
COc1ccc(S(=O)(=O)N2CCCN(S(=O)(=O)c3ccc(OC)c(OC)c3)CC2)cc1OC (10 µM),0.209,106% (inactive)
CC(C)(Oc1ccc(CCNC(=O)c2ccc(Cl)cc2)cc1)C(=O)O [bezafibrate] (10 µM),0.0236,104% (inactive)
COC(=O)Nc1nc2cc(C(=O)c3ccccc3)ccc2[nH]1 [mebendazole] (0.833333 µM),-0.163,102% (inactive)
O=C1NCN(c2ccccc2)C12CCN(CCCC(c1ccc(F)cc1)c1ccc(F)cc1)CC2 [fluspirilene] (10 µM),0.056,113% (inactive)
CC(C)(COP(=O)(O)OP(=O)(O)OC[C@H]1O[C@@H](n2cnc3c(N)ncnc32)[C@H](O)[C@@H]1OP(=O)(O)O)[C@@H](O)C(=O)NCCC(=O)NCCS [coenzyme-A] (10 µM),0.0234,102% (inactive)
N#Cc1cc(F)cc(-c2nc(-c3ccc(F)cn3)no2)c1 (10 µM),0.136,89% (inactive)
Cc1ccnc(NC(=O)C(C)c2cccc(C(=O)c3ccccc3)c2)c1 (centres undefined) [piketoprofen] (10 µM),-0.109,107% (inactive)
Cc1cccc(Nc2ccccc2C(=O)O)c1C [mefenamic-acid] (10 µM),0.0628,99.5% (inactive)
Cc1cccc(C)c1OCC(=O)N[C@@H](Cc1ccccc1)[C@@H](O)C[C@H](Cc1ccccc1)NC(=O)[C@H](C(C)C)N1CCCNC1=O [Lopinavir] (10 µM),0.184,82% (inactive)
COc1ccc(NS(=O)(=O)c2ccc(/N=N/c3ccc(O)c(C(=O)O)c3)cc2)nn1 [salazodine] (10 µM),0.0596,113% (inactive)
COc1cc(OC)c(NC(=O)Nc2cc(C)on2)cc1Cl (10 µM),0.268,87% (inactive)
N=C(N)NN=C1C=CC(=NNC(N)=S)C=C1 [ambazone] (10 µM),0.129,104% (inactive)
O=C(Nc1ccncc1)c1cc([N+](=O)[O-])ccc1Cl (10 µM),0.143,87% (inactive)
CC(C)(C)C(=O)OCOC(=O)[C@@H]1N2C(=O)[C@@H](NC(=O)[C@H](N)c3ccccc3)[C@H]2SC1(C)C [pivampicillin] (10 µM),0.0461,106% (inactive)
O=C(Nc1ccc(Cl)nc1)c1ccc(Cl)cc1 (10 µM),0.18,99.5% (inactive)
CCc1c(O)cc(O)c(C(=O)c2ccc(OCCN3CCOCC3)c(OC)c2)c1CC(=O)N(CCOC)CCOC (10 µM),-0.0338,102% (inactive)
CCCCCCCCCCCCCCCC=O [1-hexadecanal] (10 µM),0.185,100% (inactive)
C[C@H]1CN(C[C@H](Cc2ccccc2)C(=O)NCC(=O)O)CC[C@@]1(C)c1cccc(O)c1 [alvimopan] (10 µM),0.116,106% (inactive)
C=CCNC1=C2C[C@@H](C)C[C@H](OC)[C@H](O)[C@@H](C)/C=C(\C)[C@H](OC(N)=O)[C@@H](OC)/C=C\C=C(/C)C(=O)NC(=CC1=O)C2=O [tanespimycin] (10 µM),-0.0472,114% (inactive)
O=C(NOCC(O)CO)c1cc(Br)c(F)c(F)c1Nc1ccc(I)cc1F (centres undefined) (0.833333 µM),-0.0489,112% (inactive)
CC(C)(CC(=O)N1CCCC1)NCC(=O)N1C[C@@H](F)C[C@H]1C#N (10 µM),0.0148,102% (inactive)
